Measured values reported in PubChem BioAssay AID1159580 (chemical genetic matrix, 2015).
The whole screen tested about 5,500 compounds, of which about 2,000 (36%) were called active. About 18% were inconclusive and are not listed. Rule as the data show it: active = normalized growth mostly below about 0.91 (no sharp cut-off); inconclusive = no clear call, values can overlap the other calls; inactive = mostly above about 0.92. The list shows a part of the results.

Assay: chemical genetic growth profiling, strain panel (AID 1159580);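 also: tested at 20 µM; growth read once vehicle control cultures reached saturation at 30 °C; 1 = growth at the plate median or of vehicle wells; lower values mean less growth of the strain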
Conditions: S. cerevisiae deletion strains, growth OD

Measured: normalized growth

CC(CCC(=O)O)[C@H]1CCC2C3C(=O)C[C@@H]4CC(=O)CC[C@]4(C)C3CC(=O)[C@@]21C (stereo not given in full)
inactive: locus YAL021C, strain ccr4, hits give low values 0.995 | locus YAL026C, strain drs2, hits give low values 1 | locus YAL030W, strain snc1, hits give low values 0.994 | locus YBL061C, strain skt5, hits give low values 0.994 | locus YBR009C, strain hhf1, hits give low values 0.995 | locus YBR023C, strain chs3, hits give low values 0.993 | locus YBR171W, strain sec66, hits give low values 0.982 | locus YBR231C, strain swc5, hits give low values 0.994 | locus YBR279W, strain paf1, hits give low values 0.982 | locus YCL011C, strain gbp2, hits give low values 0.987 | locus YCL016C, strain dcc1, hits give low values 0.984 | locus YCL061C, strain MRC1, hits give low values 0.987 | locus YCL069W, strain vba3, hits give low values 0.995 | locus YCR088W, strain abp1, hits give low values 0.994 | locus YDL005C, strain med2, hits give low values 0.986 | locus YDL040C, strain nat1, hits give low values 0.991 | locus YDR001C, strain nth1, hits give low values 0.993 | locus YDR069C, strain doa4, hits give low values 1 | locus YDR137W, strain rgp1, hits give low values 1.01 | locus YDR159W, strain sac3, hits give low values 1.01 | locus YDR195W, strain ref2 0.999 | locus YDR297W, strain sur2, hits give low values 0.996 | locus YDR334W, strain swr1, hits give low values 0.993 | locus YDR335W, strain msn5, hits give low values 0.997 | locus YDR392W, strain spt3, hits give low values 0.932 | locus YEL003W, strain gim4, hits give low values 1.01 | locus YEL037C, strain rad23, hits give low values 0.99 | locus YEL061C, strain CIN8 (second series), hits give low values 0.99 | locus YER015W, strain faa2, hits give low values 1.01 | locus YER016W, strain bim1, hits give low values 0.999 | locus YER111C, strain swi4, hits give low values 0.998 | locus YER155C, strain BEM2 (second series), hits give low values 0.999 | locus YFR010W, strain ubp6, hits give low values 0.992 | locus YGL167C, strain pmr1, hits give low values 0.992 | locus YGL173C, strain kem1, hits give low values 0.989 | locus YGL227W, strain vid30, hits give low values 0.985 | locus YGL240W, strain doc1, hits give low values 1.01 | locus YGL253W, strain hxk2, hits give low values 0.991 | locus YHR013C, strain ard1, hits give low values 0.99 | locus YHR027C, strain rpn1, hits give low values 0.995 | locus YHR030C, strain SLT2, hits give low values 1.02 | locus YHR079C, strain IRE1, hits give low values 1.02 | locus YHR142W, strain chs7, hits give low values 0.952 | locus YJL092W, strain hpr5, hits give low values 0.993 | locus YJL095W, strain BCK1 (second series), hits give low values 0.991 | locus YJL095W, strain BCK1, hits give low values 1.01 | locus YJL115W, strain asf1, hits give low values 0.991 | locus YJL129C, strain trk1, hits give low values 1.01 | locus YJL154C, strain vps35, hits give low values 0.993 | locus YJL164C, strain tpk1, hits give low values 0.99 | locus YJL166W, strain qcr8, hits give low values 0.989 | locus YJL187C, strain SWE1, hits give low values 0.99 | locus YJR066W, strain TOR1, hits give low values 0.975 | locus YKL160W, strain elf1, hits give low values 0.977 | locus YKR026C, strain gcn3, hits give low values 0.993 | locus YKR091W, strain srl3, hits give low values 0.99 | locus YLL001W, strain dnm1, hits give low values 0.975 | locus YLL026W, hits give low values 0.998 | locus YLL041C, strain sdh2, hits give low values 0.993 | locus YLR027C, strain aat2, hits give low values 0.991 | locus YLR113W, strain HOG1, hits give low values 1.05 | locus YLR221C, strain rsa3, hits give low values 0.964 | locus YLR258W, strain gsy2, hits give low values 0.992 | locus YLR262C, strain YPT6 (second series), hits give low values 1 | locus YLR320W, strain mms22, hits give low values 0.971 | locus YLR342W, strain FKS1, hits give low values 0.99 | locus YLR357W, strain rsc2, hits give low values 0.986 | locus YLR370C, strain arc18, hits give low values 0.993 | locus YLR384C, strain iki3, hits give low values 0.978 | locus YML120C, strain ndi1, hits give low values 0.989 | locus YMR058W, strain fet3, hits give low values 0.999 | locus YMR125W, strain sto1, hits give low values 0.982 | locus YMR129W, hits give low values 0.99 | locus YMR205C, strain PFK2, hits give low values 0.989 | locus YMR231W, strain pep5, hits give low values 0.999 | locus YNL071W, strain lat1, hits give low values 0.997 | locus YNL183C, strain NPR1, hits give low values 0.997 | locus YNL209W, strain ssb2, hits give low values 0.997 | locus YNL248C, strain rpa49, hits give low values 0.982 | locus YNL322C, strain KRE1 (second series), hits give low values 0.992 | locus YNR049C, strain mso1, hits give low values 0.992 | locus YOR001W, strain rrp6, hits give low values 1.02 | locus YOR070C, strain gyp1, hits give low values 0.996 | locus YOR080W, strain dia2, hits give low values 0.994 | locus YOR083W, strain WHI5, hits give low values 0.969 | locus YOR106W, strain vam3, hits give low values 0.974 | locus YOR231W, strain MKK1, hits give low values 1.07 | locus YOR265W, strain rbl2, hits give low values 0.998 | locus YOR270C, strain vph1, hits give low values 0.957 | locus YOR290C, strain snf2, hits give low values 0.993 | locus YPL051W, strain arl3, hits give low values 1.01 | locus YPL078C, strain atp4, hits give low values 0.98 | locus YPL106C, strain sse1, hits give low values 0.975 | locus YPL240C, strain hsp82, hits give low values 1 | locus YPL256C, strain CLN2, hits give low values 1.02
